An excerpt weighted towards active compounds, which were near 18% of everything screened.
DT40 TDP1 no CPT: qHTS for Inhibitors of human tyrosyl-DNA phosphodiesterase 1 (TDP1): qHTS in cells in absence of CPT; DT40 Tdp1-/- hTDP1 cells, no CPT, ATP luminescence, 48 h; Potency, µM (doses to about 46.2 µM), without a hit: at the top dose activity change, negative = growth inhibition, hits mostly inhibitors; hit rate 15% among 420,000; also: potency is read from the fitted curve at half-maximal effect; nearly all actives have a fitted effect of over 55% in size
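Compound effects on proliferation are scored in DT40 Tdp1-/-;hTDP1 cells in the absence of CPT. ATP levels (CellTiter-Glo luminescence) are recorded after a ≥48 hr, 37 °C incubation.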
TDP1 cell CPT: DT40-hTDP1 cell growth loss with CPT. chicken DT40 Tdp1-/-;hTDP1 cells + 20 nM CPT, ATP luminescence, 48 h. Potency, µM (top dose mostly 46.2 µM), for the others: top-dose activity change, negative = growth inhibition, usual class: inhibitors. hit rate 12% among 420,000. AID 686979; also: potency is read from the fitted curve at half-maximal effect; nearly all actives have a fitted effect of over 55% in size
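Chicken DT40 Tdp1-/- cells stably complemented with human TDP1 were seeded at 400 cells/well in medium containing 20 nM camptothecin, exposed to pin-transferred compounds, and grown at 37 °C for at least 48 hr. Viability was read as ATP luminescence.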
Six1-Eya2 inh: inhibitors of human Six1/Eya2 interaction; Q15475+O00167; AlphaScreen GST-Six1/His-Eya2 binding, biochemical; active compounds read low; activity change, % (test concentration not listed); hit rate 0.56% among 360,000; AID 651725; in the data active = activity change below about -65%; inconclusive = mostly about -30% to -63%
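Compounds are tested against tagged Six1 and Eya2 proteins bridged by glutathione donor and nickel acceptor beads; after a one-hour incubation at 37 °C without light, AlphaScreen emission is recorded.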
IL1B secr inh: blocks inflammasome-driven IL-1 beta release; THP-1 LPS/ATP IL-1B secretion, AlphaLISA, 16 h; active compounds read low; activity change, % at 57.5 µM; hit rate 4.7% among 360,000; in the data active = activity change below about -50%; inconclusive = mostly about -30% to -49%
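THP-1 cells pretreated 1 hr with compounds (up to 57.5 uM final), then stimulated with LPS (250 ng/mL final) plus ATP (1.25 mM final); secreted IL-1B measured by AlphaLISA after 16 hr, decreased signal indicating inhibition.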
TDP1 block: TDP1 (human) enzyme inhibition; AID 485290; Potency, µM (doses to about 130 µM), for the others: at the highest dose activity change, negative = inhibition, most hits filed as inhibitors; recombinant TDP1, AlphaScreen DNA substrate cleavage; hit rate 0.28% among 350,000; Q9NUW8; also: potency is read from the fitted curve at half-maximal effect; nearly all actives have a fitted effect of over 40% in size
Target sequence (Q9NUW8 whole entry, looked up): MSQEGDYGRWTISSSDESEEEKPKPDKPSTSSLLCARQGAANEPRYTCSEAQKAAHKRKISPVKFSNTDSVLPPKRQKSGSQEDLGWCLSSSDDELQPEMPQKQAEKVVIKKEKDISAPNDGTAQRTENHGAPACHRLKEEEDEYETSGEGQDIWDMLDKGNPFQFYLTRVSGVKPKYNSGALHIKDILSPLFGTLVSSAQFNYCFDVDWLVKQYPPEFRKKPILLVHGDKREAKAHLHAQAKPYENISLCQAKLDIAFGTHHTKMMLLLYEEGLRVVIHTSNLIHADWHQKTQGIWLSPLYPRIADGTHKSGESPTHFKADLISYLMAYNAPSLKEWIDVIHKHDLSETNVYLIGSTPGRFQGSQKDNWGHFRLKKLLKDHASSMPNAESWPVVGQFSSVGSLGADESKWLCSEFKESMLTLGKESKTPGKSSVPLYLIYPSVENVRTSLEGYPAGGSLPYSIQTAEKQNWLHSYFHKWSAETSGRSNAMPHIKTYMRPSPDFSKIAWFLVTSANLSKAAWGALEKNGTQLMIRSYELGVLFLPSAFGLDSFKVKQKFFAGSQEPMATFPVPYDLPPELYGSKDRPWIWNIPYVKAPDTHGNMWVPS
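Steps: enzyme plus compound, 15 min RT; add biotin/phosphotyrosine-FITC oligonucleotide (15 nM final), react 5 min; add donor/acceptor beads (10 ug/ml final), 10 min; read AlphaScreen. Tdp1 at 1 nM final.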
CtBP-E1A inh: CtBP/E1A binding inhibition | AlphaScreen GST-E1A/His-CtBP binding, 1536-well; active compounds read low | activity change, % (concentration not given with the values) | hit rate 0.49% among 340,000 | AID 651724; in the data active = activity change below about -65%; inconclusive = mostly about -30% to -63%
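Homogeneous bead-based format: GST-tagged E1A captured on glutathione donor beads, His-tagged CtBP on nickel acceptor beads; compounds precede bead addition by 2 h at 37 °C.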
An asterisk follows results filed as active; ? = inconclusive; / = no result shown; ! = not confirmed by another sample; [ ] = remark or other dose. Unless noted, calls follow the shape of the dose curve; as a rule, active = well fitted curve in the direction sought with a large enough effect; inconclusive = small, poorly fitted or top-dose-only effect, or another doubt; inactive = no such curve, though single readings can be large; an effect the other way counts as inactive or inconclusive. % is scaled to controls: 0 for no effect and ±100 for the full control effect.

SMILES	DT40 TDP1 no CPT	TDP1 cell CPT	Six1-Eya2 inh	IL1B secr inh	TDP1 block	CtBP-E1A inh
CC(C)CC1CCCCC1OC(=O)C[N+]1(C)CCCCC1 (stereo unspecified)	10.3µM*	?	10.4	-19.3	1.3%	1.5
COc1ccc([C@H]2/C=C\CN(C(=O)c3ccc(C)cc3)[C@@H](C)C(=O)N2Cc2ccc(F)cc2)cc1	20.6µM*	?	-7.5	-5.6	/	-4.8
CN1CCC(N(C)S(=O)(=O)c2ccc(NC(=O)COc3cccc(Cl)c3)cc2)CC1	?	?	-9.5	-27.4	1.9%	-4.7
COc1ccccc1CN1CCN(S(=O)(=O)c2ccc(C)cc2)CC1	2.6%	4.5%	-11.8	4.4	/	-0.8
Cc1ccc(S(=O)(=O)NCc2ccc(C(=O)NCCN(Cc3ccccc3)C(C)C)cc2)cc1	16.4µM*	?	-2.0	-65.9*	3.7%	-2.1
CCc1ccccc1NC(=O)CCNS(=O)(=O)c1ccc2c(c1)CCN2C(=O)C1CC1	18.4µM*	?	/	/	9.9%	/
Cc1ccc(N2CC(C(=O)Nc3nccs3)CC2=O)cc1 (stereo unspecified)	2.1%	1.6%	5.1	9.1	0.0%	3.0
O=C(Nn1c(-c2ccncc2)nc2ccccc2c1=O)c1ccccc1Br	-10.2%	27.1%	-15.4	16.7	-4.2%	-10.4
COCCNC(=O)CCSc1nc(-c2ccc(OC)cc2)cc(C(F)(F)F)n1	20.6µM*	23.1µM*!	-2.8	-8.5	1.1%	-1.2
CC(=O)Nc1ccc(-c2ccnc3c2CC(C)(C(=O)Nc2cccc(Oc4ccccc4)c2)O3)cc1 (stereo unspecified)	16.4µM*	25.9µM*	-11.0	-21.7	/	-9.9
CC1(C)Cc2ccccc2C(/C(C#N)=N/O)=N1	23.1µM*	14.6µM*	5.8	-17.9	2.5%	/
C[C@H]1CN=C(N(C)C)N1CCCC1CCCCC1	16.4µM*	20.6µM*	6.0	-9.0	-2.4%	4.6
Cc1cc(C)cc(Oc2ccc(NC(=O)C3CC=CCC3C(=O)O)cc2)c1 (stereo unspecified)	3.66µM*	-4.3%	-3.8	10.9	2.7%	7.7
CC1=C(C(=O)Nc2ccc(C)cc2C)C(c2ccc([N+](=O)[O-])cc2)n2ncc(C(=O)Nc3ccc(F)cc3)c2N1 (stereo unspecified)	8.2µM*	8.2µM*	/	/	4.2%	/
CCOc1ccccc1NC(=O)C(=O)N/N=C/c1cc(Br)ccc1O	10.3µM*	?	-14.0	115.5	0.0%	?
Cc1ccc(NC(=O)C2CCN(C(=O)c3cccs3)CC2)cc1	-5.0%	2.3%	6.9	-6.0	1.2%	1.8
CCOc1ccc(NC(=O)Cn2cc(C(=O)c3cccs3)c3ccccc32)cc1	?	?	/	/	6.3%	/
COCc1cc(=O)n2[nH]c(C(F)(F)F)nc2n1	-5.0%	-4.6%	4.0	15.7	1.8%	11.2
CCOC(=O)c1c(C)n(C)c2ccc(OCCN(C)C)cc12	7.8%	-4.7%	1.9	?	0.0%	-21.0
Cc1ccc(CNC(=O)CCCn2c(=O)c3ccccc3n(Cc3ccccc3Cl)c2=O)cc1	?	-16.1%	/	/	2.5%	/
COc1cccc(NC(=O)Nc2ccc3c(c2)N(C)C(=O)CS3)c1	20.6µM*	?	-5.1	?	2.3%	-8.4
CCN(c1ccccc1)S(=O)(=O)c1cccc(C(=O)N(C)CCOc2ccccc2)c1	20.6µM*	14.6µM*	6.0	-16.6	-14.7%	-2.7
CCOc1ccc(OCC(O)CN2CCc3ccccc3C2)cc1 (stereo unspecified)	?	-25.3%	-10.3	6.3	/	/
CC(=O)Nc1ccc(NC(=O)COc2ccc(Br)cc2C)cc1	-26.6%	2.6%	-1.6	2.0	5.8%	6.2
COc1ccc(-c2cc3nc(-c4ccccc4)cc(N4CCN(C(C)=O)CC4)n3n2)cc1	2.59µM*	1.1%	26.3	-5.0	/	13.8
SMILES	DT40 TDP1 no CPT	TDP1 cell CPT	Six1-Eya2 inh	IL1B secr inh	TDP1 block	CtBP-E1A inh
C=CCC[C@H](Cc1ccc(F)cc1)C(=O)OC[C@@H](Cc1c[nH]c2ccccc12)NC(=O)[C@@H](CC=C)CC(=O)N[C@H](CO)Cc1ccccc1	14.6µM*	18.4µM*	-6.4	-22.1	1.3%	/
O=C(NCCc1ccccc1)c1cccc([N+](=O)[O-])c1	?	?	-11.0	-8.5	-5.4%	-5.9
CC(=O)c1ccc(N2CCN(S(=O)(=O)c3cccc4nonc34)CC2)cc1	?	?	5.2	5.9	2.6%	/
COc1ccc(CC(=O)NCc2n[nH]c(=S)n2-c2ccccc2OC)cc1	0.8%	-6.1%	-3.5	45.9	0.0%	7.3
Cc1ccc(C)c(NC(=O)CSc2ncc3c(n2)-c2ccc(Cl)cc2N(C)S3(=O)=O)c1	18.4µM*	?	/	/	-2.6%	/
C#CCOc1nc(Nc2cccc([N+](=O)[O-])c2)nc(OCC#C)n1	20.6µM*	?	?	-65.6*	3.6%	?
COc1cccc(CN2CCN(C(=O)c3cc(-c4cccnc4)nc4ccc(C)cc34)CC2)c1	11.6µM*	23.1µM*	-10.6	6.1	-2.7%	7.3
CCOC(=O)c1c(-c2ccc(C)cc2)csc1NC(=O)/C(C#N)=C/c1ccc(O)c(OC)c1	14.6µM*	?	5.8	-21.7	0.0%	0.6
Cc1nn(Cc2c(Cl)cccc2Cl)c(C)c1NC(=O)CCCn1nc([N+](=O)[O-])c(Cl)c1C	20.6µM*	?	4.2	-6.9	0.0%	-0.8
O=Cc1c(N2CCOCC2)nc2ccccn2c1=O	-2.2%	1.2%	3.4	4.5	2.6%	-28.1
CC1C/C(=N/N=C2/NC(=O)CS2)CC(C)(C)C1 (stereo unspecified)	-1.5%	-23.1%	6.3	6.8	2.1%	1.5
CC(C)C(=O)Nc1cccc(NC(=S)NC(=O)c2ccc(Cl)cc2)c1	16.4µM*	?	-2.1	-8.3	0.0%	-1.5
COc1ccc(NC(=O)Nc2ccc3c(c2)C(=O)N([C@H](C)CO)C[C@H](C)[C@@H](CN(C)C(=O)NC(C)C)O3)cc1	-14.6%	3.5%	3.8	20.7	1.5%	0.4
Cc1ccc(Nc2nnc(-c3ccc(C)c(S(=O)(=O)N4CCN(C)CC4)c3)c3ccccc23)c(C)c1	6.51µM*	7.31µM*	/	/	/	/
